# From PubChem
# An excerpt weighted towards active compounds, which were near 6.9% of everything screened.
# KB-V1 MDR tox – kills drug-selected multidrug resistant KB-V1 cells | Potency, µM (doses to about 46.1 µM), usual class: cytotoxic | KB-V1 MDR cells viability, CellTiter-Glo, 72 h | 3.4% of 400,000 active | AID 1347076; note: nearly all actives have a fitted effect of over 60% in size
#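 Compound-treated KB-V1 multidrug-resistant cells, 72 h, 37 degrees C; viability by CellTiter-Glo. Fitted qHTS curves give the values.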
# SW480 rereplic – induces DNA re-replication in SW480 colon adenocarcinoma cells | SW480 DNA re-replication, Hoechst DNA content imaging, 48 h | Potency, µM (series often up to 46.1 µM), hits mostly activators | 1.8% of 340,000 active | AID 624297; note: nearly all actives have a fitted effect of over 55% in size
#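 250 cells/well; 23 nL cpd via pin tool; 48 hr, 37 C, 5% CO2; Hoechst 40 min; imager read of total nuclear intensity, ex 405/em 500-530 nm.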
# KB-3-1 cytotox – KB-3-1 parental cell cytotoxicity; KB-3-1 viability, CellTiter-Glo ATP luminescence, 72 h; Potency, µM (doses to about 46.1 µM), hits mostly cytotoxic; 1.4% of 400,000 active; AID 1347075; note: nearly all actives have a fitted effect of over 60% in size
#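 Parental KB-3-1 adenocarcinoma cells in phenol-red-free DMEM with 10% FBS were pin-treated with compounds at several concentrations, incubated 72 h at 37 °C, and viability read by CellTiter-Glo luminescence; concentration-effect curves were fitted after normalization.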
# MCF10A rereplic – DNA re-replication induction in MCF 10a cells | MCF 10A DNA re-replication, Hoechst nuclear intensity, 48 h | Potency, µM (top dose mostly 46.1 µM), most hits filed as activators | 2.9% of 350,000 active | AID 624296; note: nearly all actives have a fitted effect of over 50% in size
# Giardia kill – kills Giardia lamblia | 0.15% of 340,000 active | Giardia lamblia trophozoite viability | activity change, % at 7.66 µM, hits read low | AID 540267; in the data active = activity change below about -80%; inconclusive = between about -30% and that limit;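 note: parasites exposed to compound for two days anaerobically before the ATP read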
#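 Luminescence from cellular ATP indicates surviving trophozoites (100 cells/well) following 48 hrs anaerobic compound treatment at 37 deg C; signal develops 15-30 min at room temperature.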
# ASM inhibitor – blocks human secretory acid sphingomyelinase. P17405. placental ASM, HMU-PC fluorogenic substrate, 60 min. Potency, µM (top dose mostly 57.5 µM), usual class: inhibitors. 0.006% of 340,000 active
# Target sequence (P17405 47-631 limits assumed): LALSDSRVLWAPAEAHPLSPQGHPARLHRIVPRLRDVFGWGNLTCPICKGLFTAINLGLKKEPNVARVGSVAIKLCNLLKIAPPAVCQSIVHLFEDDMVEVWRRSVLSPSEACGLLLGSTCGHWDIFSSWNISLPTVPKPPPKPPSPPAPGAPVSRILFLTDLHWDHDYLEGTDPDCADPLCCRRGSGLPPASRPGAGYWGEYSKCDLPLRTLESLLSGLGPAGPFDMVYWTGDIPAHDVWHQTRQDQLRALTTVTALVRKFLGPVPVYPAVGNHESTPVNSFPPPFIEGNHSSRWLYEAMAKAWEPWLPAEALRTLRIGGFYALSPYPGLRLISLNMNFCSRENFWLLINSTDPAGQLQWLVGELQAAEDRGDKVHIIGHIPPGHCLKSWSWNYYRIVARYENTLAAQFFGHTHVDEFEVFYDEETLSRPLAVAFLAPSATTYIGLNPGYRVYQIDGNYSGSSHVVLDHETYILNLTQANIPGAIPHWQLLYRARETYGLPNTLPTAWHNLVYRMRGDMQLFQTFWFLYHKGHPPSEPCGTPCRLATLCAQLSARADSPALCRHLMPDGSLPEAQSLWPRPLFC
#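 Human placenta-derived ASM enzyme was preincubated with compound for 10 minutes at room temperature, then given fluorogenic substrate HMU-PC0 (9 uM final) for 60 minutes at 37 °C; a pH 10 stop preceded fluorescence reading at Ex 386/Em 447 nm.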
# Numbers stand for hits; – = inactive; ? = inconclusive; · = no result shown; [ ] = remark or other dose. Unless noted, calls come from the whole dose curve; as a rule, active = well fitted curve in the direction sought with a large enough effect; inconclusive = small, poorly fitted or top-dose-only effect, or another doubt; inactive = no such curve, though single readings can be large; an effect the other way counts as inactive or inconclusive.
SMILES,KB-V1 MDR tox,SW480 rereplic,KB-3-1 cytotox,MCF10A rereplic,Giardia kill,ASM inhibitor
COC(=O)[C@@]12C[C@@H](CC(=O)NCc3cccc4ccccc34)C(=O)N(Cc3ccc4c(c3)OCO4)C1=CCC(C)(C)C2,23µM,·,?,·,·,·
CC(=O)Nc1cccc(C(=O)/C=C/c2ccc[nH]2)c1,–,–,–,–,–,–
COc1ncnc(OC)c1S(=O)(=O)Nc1ccc(C(F)(F)F)cc1,–,–,–,–,–,–
O=C(CSCc1cccc(Br)c1)N/N=C/c1ccc2c(c1)OCO2,–,?,18µM,?,–,–
CCOC(=O)C1=C(C)Nc2sc(C(=O)c3ccc(C)cc3)c(N)c2C1c1ccc(C(=O)OC)cc1 (configuration not stated),–,18µM,–,3.7µM,–,–
O=S(=O)(c1cccc2ccccc12)N1CCN(c2ccc(Cl)c(Cl)c2)CC1,?,·,–,·,·,·
O=C(NNC(=O)c1ccccc1-c1ccccc1C(=O)O)c1ccccc1,–,–,–,–,–,–
O=C(O)c1cc(/C=C/C(=O)c2cc(F)ccc2O)c2c(c1)COCO2,–,–,–,–,–,–
COc1ccc2c(c1)c1c(c(=O)n(Cc3ccccc3)c(=O)n1CC(=O)Nc1c(C)cccc1C)n2C,–,·,–,·,·,·
Cc1ccc2c(c1)N(CC(=O)N(Cc1ccc3c(c1)OCO3)CC1CCCO1)C(=O)C(C)O2 (configuration not stated),8.2µM,–,–,–,–,–
CSc1ccc(/C=N/n2c(Cc3ccc(Br)cc3)n[nH]c2=S)cc1,–,?,–,–,–,–
CC(=O)Nc1cccc(C(=O)/C=C/c2ccc(F)cc2)c1,?,?,–,9.2µM,–,–
Cc1cc(S(=O)(=O)NCC(C)C)ccc1OCC(=O)NCC1CCCO1 (configuration not stated),21µM,?,–,–,?,–
O=C(CNC(=O)c1ccccc1Cl)N/N=C/c1ccc([N+](=O)[O-])s1,?,?,2.59µM,–,?,–
CCc1ccccc1NC(=O)c1sc2nc(C)cc(C)c2c1N,?,?,–,?,–,–
CCn1c(C)c(C)c2cc(C(=O)N3CCc4ccccc4C3)ccc21,?,?,13µM,3.66µM,–,–
O=C(Nc1nc(-c2ccccc2)nc2ccccc12)c1ccc(F)cc1,–,?,–,18.4µM,–,–
COc1cccc(/C=N/NC(=O)c2oc3nc(-c4ccccc4)cc(-c4ccco4)c3c2N)c1,–,?,–,?,–,–
Cc1cccc2sc(NC(=O)c3ccc(Cl)s3)nc12,–,–,–,16.4µM,–,–
c1ccc(-c2ccccn2)nc1,–,?,–,–,–,–
Cc1nnc2n(-c3ccccc3)c(=O)c3c4c(sc3n12)CC(C)CC4 (configuration not stated),8.2µM,–,–,–,–,–
Cc1ccc2nc(CN3CCN(S(=O)(=O)c4ccc(C(C)C)cc4)CC3)oc2c1,–,·,?,·,·,·
Cc1ccc2nnc(Cl)n2n1,–,–,–,–,–,–
CCCn1c(=O)c(C(=O)NCc2ccccc2Cl)c(O)c2ccccc21,–,–,–,?,–,–
Cc1cc(C)c2c(N)c(C(=O)Nc3ccccc3F)sc2n1,–,–,–,29µM,–,–
SMILES,KB-V1 MDR tox,SW480 rereplic,KB-3-1 cytotox,MCF10A rereplic,Giardia kill,ASM inhibitor
C[C@@H](C(=O)NCC1CC1)[C@@H]1C[C@@]1(C)[C@@H](NC(=O)OCc1ccccc1)c1ccccc1,–,?,–,–,–,–
CCC(C)[C@@H](NC(=O)OC(C)(C)C)c1nnc(S(=O)(=O)Cc2cccc(C)c2)o1 (some centres not stated),–,?,–,16µM,–,–
Cc1c(Cc2ccccc2)c(=O)oc2c(CN(C)C)c(O)c(Cl)cc12,9.2µM,–,?,18µM,–,–
Clc1ccc2nc[nH]c2c1,–,·,–,·,·,·
Cc1nc(Sc2ccc(Br)cc2)c(C#N)c(C)c1[N+](=O)[O-],?,–,?,20.6µM,–,–
O=C(c1ccc(Cl)cc1)c1oc2ccccc2c1CS(=O)(=O)c1ccccc1,6.5µM,–,–,?,–,–
CC(=O)Nc1ccc(Nc2nc(-c3ccccc3)nc3ccccc23)cc1,?,–,?,?,–,–
O=c1[nH]c(NCCO)c(N=Cc2ccccc2)c(=O)[nH]1,–,2.3µM,–,?,–,–
CC(C)(C)OC(=O)N1CCC(c2c(C(=O)N3CCN(C(=O)c4ccco4)CC3)cnn2-c2ccc(Cl)cc2)CC1,–,·,–,·,·,·
COc1ccc(OC)c(/C=C/C(=O)c2ccc3c(c2)OCCO3)c1,?,–,?,21µM,–,–
CCN(c1ccccc1)S(=O)(=O)c1ccc2c(c1)C(C)(C)C(=O)N2C,–,–,–,–,–,–
CCN(C(=O)c1nn(-c2ccc(C)cc2)c(=O)c2c1c1ccccc1n2C)c1ccc(F)cc1,–,·,–,·,·,·
O=C(COc1ccc(Br)cc1Br)NC1CCCC1,–,?,–,–,–,–
Cc1cccc(NS(=O)(=O)c2ccc3c(c2)CCN3C(=O)C2CC2)c1C,–,·,–,·,·,·
CN(C)S(=O)(=O)c1cccc(NC(=O)CSc2nnnn2-c2ccccc2)c1,10µM,–,–,–,–,–
Cn1nnc2c(N3CCN(Cc4ccccc4)CC3)ncnc21,·,·,·,·,–,·
CCOC(=O)c1ccccc1NC(=O)c1nn(-c2ccc(C)cc2)c(=O)n(C)c1=O,–,·,–,·,·,·
O=C(N/N=C/c1cn(-c2ccccc2)nc1-c1cccs1)c1ccc(Cl)cc1,15µM,–,?,?,–,–
COc1cc(-c2nc3cnccn3c2Nc2c(C)cccc2C)ccc1O,–,23µM,–,16µM,–,–
COc1ccc(-c2nnc(CSc3nnc(-c4ccncc4)n3C3CCCCC3)o2)cc1OC,13µM,–,–,–,–,–
CCC[N+](C)(C)c1ccc(/C=C/c2ccnc3ccccc23)cc1,?,·,1.64µM,·,·,·
O=C(Nc1ccc(OC(F)F)cc1)c1cc(S(=O)(=O)N2CCOCC2)ccc1N1CCCC1,9.2µM,–,–,–,–,–
Cc1nc(N2CCC(C)CC2)c2c(C)c(C(=O)Nc3ccccc3C(F)(F)F)sc2n1,–,–,–,9.2µM,–,–
COc1ccc(/C=C/C(=O)c2ccc(C(=O)/C=C/c3ccc(OC)c(OC)c3)cc2)cc1OC,–,8.2µM,?,6.5µM,–,–
COc1ccc(-c2ccc(C#N)c(SCC(=O)Nc3sc4c(c3C#N)CCC4)n2)cc1OC,?,2.1µM,?,2.9µM,–,–
